This passage reports outcome results from PubChem BioAssay AID2284386 (EPA ToxCast).

Molecules are shown by their SMILES. Calls of active or inactive are those of the source. How the source made its calls: active means hit-call score of the fitted dose curve at least 0.9, where 1 is the maximum; inactive means score below 0.9.

Sequence of Peroxisome proliferator-activated receptor gamma (Homo sapiens) (P37231 whole entry, looked up): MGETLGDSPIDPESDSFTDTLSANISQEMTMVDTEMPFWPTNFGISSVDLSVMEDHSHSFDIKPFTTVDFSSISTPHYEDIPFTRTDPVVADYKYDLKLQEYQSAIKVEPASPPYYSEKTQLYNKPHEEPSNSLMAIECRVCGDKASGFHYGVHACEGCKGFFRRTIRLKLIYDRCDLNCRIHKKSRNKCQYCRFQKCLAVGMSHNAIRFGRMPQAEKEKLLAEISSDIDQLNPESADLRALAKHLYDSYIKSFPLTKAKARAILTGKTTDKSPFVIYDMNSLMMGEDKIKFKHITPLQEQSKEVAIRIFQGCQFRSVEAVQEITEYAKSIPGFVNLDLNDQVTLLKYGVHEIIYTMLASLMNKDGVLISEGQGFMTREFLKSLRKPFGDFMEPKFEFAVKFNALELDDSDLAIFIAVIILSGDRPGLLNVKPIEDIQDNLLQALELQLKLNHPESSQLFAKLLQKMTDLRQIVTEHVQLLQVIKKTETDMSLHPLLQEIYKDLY

The target in this assay is Peroxisome proliferator-activated receptor gamma (Homo sapiens) (UniProt P37231). Nature of the assay: ERF_FR_NR_COA_hPPARG: Eurofins (ERF) Nuclear Receptor (NR) Functional Coactivator Assay for human Peroxisome Proliferator-activated Receptor gamma (PPARg) Agonism, conducted at France lab site. On the procedure:
ERF_FR_NR_COA_hPPARG is a biochemical, single-readout assay that uses extracted gene-proteins in a cell-free assay. Measurements were taken 2 hours after chemical dosing in a 384-well plate. See PPARgamma Human NHR Functional Agonist Coactivator Assay, Cerep.ERF_FR_NR_COA_hPPARG is an assay component calculated from the ERF_FR_NR_COA_hPPARG assay. It is designed to measure FRET using a type of binding reporter as detected by fluorescence intensity of Rosiglitazone with fluorimetry technology.Data from the assay component ERF_FR_NR_COA_hPPARG was analyzed at the assay endpoint, ERF_FR_NR_COA_hPPARG, in the positive analysis fitting direction relative to DMSO as the negative control and baseline of activity. Using a type of binding reporter, gain-of-signal activity can be used to understand changes in binding as they relate to gene PPARG. To generalize the intended target to other relatable targets, this assay endpoint is annotated to the nuclear receptor intended target family, where the subfamily is non-steroidal.
Test compound and/or vehicle is incubated with the 2 nM receptors and coactivator peptide for 180 minutes at room temperature. Determination of the amount of complex formed is read spectrofluorimetrically (excitation: 337 nm, emission: 520/490 nm). Test compound-induced increase fluorescence by 50 percent or more (>/=50%) relative to 1 uM GW1929 response indicates possible PPARgamma receptor agonist activity. Test compound-induced inhibition of 5 nM GW1929-induced fluorescence response by 50 percent or more (>/=50%) indicates receptor antagonist activity.
For the compound `NC(=O)c1nc(-c2cccc(-c3cc(F)ccc3OCC(F)(F)C(F)(F)F)c2)n[nH]1`, the compound was classed as inactive.
Regarding `O=C(CC(=O)C(F)(F)C(F)(F)C(F)(F)F)c1cccs1`, the outcome was inactive.
Take `O=C(O)CCC(F)(F)C(F)(F)C(F)(F)F`: the call was inactive.
